These results are taken from PubChem BioAssay.

Activity calls are given as the source filed them. Unless noted, no rule for the calls is given here.

The nature of test [1]: resazurin metabolic signal in HepG2 cells – cell-based, resazurin fluorescence, 24 h, PK04 Diversity Set, profiling panel (AID 1172). Particulars: HepG2 viability, higher = more signal. For orientation: Resazurin is reduced to fluorescent resorufin, in cell work by metabolically active cells.
Test [2] in a line: budding yeast growth changes without added modifier – OD600, strain BY4716, 24 h, basal condition, primary screen (AID 1173). Particulars: S. cerevisiae BY4716 growth, OD600, 24 h; higher = more signal, called active from +8 up or from −8 down.
The nature of test [3]: viability profiling in MM1S myeloma cells – cell-based, resazurin fluorescence, basal, 24 h, PK04 Diversity Set, profiling panel (AID 1174).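 Also: MM1S multiple myeloma cell line.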 The following applies: higher = more signal, called active from +8 up or from −8 down.
The target of test [4] is Dihydroorotate dehydrogenase (quinone), mitochondrial (Plasmodium falciparum (isolate 3D7)) (UniProt Q08210). Description: inhibition of P. falciparum DHODH – biochemical, C-terminal His tag, absorbance 600 nm, primary screen (AID 1175).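 Also: recombinant parasite enzyme with a five histidine tag at its C terminus.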 The following applies: PfDHODH enzyme, DCIP absorbance 600 nm; higher = more signal, called active from +8 up or from −8 down.
Sequence of Dihydroorotate dehydrogenase (quinone), mitochondrial (Plasmodium falciparum (isolate 3D7)) (Q08210 whole entry, looked up): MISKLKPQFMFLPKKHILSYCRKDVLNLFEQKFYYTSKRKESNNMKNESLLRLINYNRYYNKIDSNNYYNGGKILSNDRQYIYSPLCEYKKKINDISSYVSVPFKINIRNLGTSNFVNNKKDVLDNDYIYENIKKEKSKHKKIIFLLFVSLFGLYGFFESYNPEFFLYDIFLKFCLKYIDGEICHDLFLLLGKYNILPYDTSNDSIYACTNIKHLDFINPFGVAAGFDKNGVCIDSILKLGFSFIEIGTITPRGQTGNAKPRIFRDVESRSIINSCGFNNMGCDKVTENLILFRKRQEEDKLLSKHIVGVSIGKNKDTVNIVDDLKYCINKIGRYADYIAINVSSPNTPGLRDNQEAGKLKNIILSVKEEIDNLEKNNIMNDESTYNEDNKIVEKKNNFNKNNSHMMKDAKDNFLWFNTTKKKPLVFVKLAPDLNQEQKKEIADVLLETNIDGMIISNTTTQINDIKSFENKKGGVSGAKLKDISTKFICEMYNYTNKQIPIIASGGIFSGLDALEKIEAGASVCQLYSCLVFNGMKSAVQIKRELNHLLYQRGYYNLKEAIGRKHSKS
Test [5] can be described thus: inhibition of PAO1 biofilm formation – strain PAO1, LB-PBS medium, absorbance 600 nm, primary screen (AID 1176). The following applies: P. aeruginosa PAO1 growth/biofilm, A600, 12 h; higher = more signal.
The nature of test [6]: growth modulation of vineyard yeast isolate – strain RM11-1a, OD600, basal, 24 h, primary screen (AID 1177).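 Also: cultures grown under basal conditions with no added stressor.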 Particulars: S. cerevisiae RM11-1a growth, OD600, 24 h; higher = more signal, called active from +8 up or from −8 down.
The nature of test [7]: growth of efflux-deficient E. coli DRC39 – strain DRC39, OD650, 24 h, E. coli filamentation inducers, primary screen (AID 1178).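 Also: growth measured as culture turbidity by optical density at 650 nm.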 Particulars: E. coli DRC39 acrAB, higher = more signal, called active from +8 up or from −8 down.
Test [8] in a line: growth of efflux-deficient E. coli DRC39 – strain DRC39, OD650, 48 h, E. coli filamentation inducers, primary screen (AID 1179).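 Also: screen aims at cell division blockers that make cells filament.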 Particulars: E. coli DRC39 delta-acrAB growth, higher = more signal, called active from +8 up or from −8 down.
Test [9] is described as follows: viability profiling in RPMI8226 myeloma cells – cell-based, resazurin fluorescence, basal, 24 h, PK04 Diversity Set, profiling panel (AID 1180).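 Also: RPMI8826 multiple myeloma cell line at 5000 cells per well.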 Particulars: higher = more signal.
Test [10] addresses E3 ubiquitin-protein ligase XIAP (Homo sapiens) (UniProt P98170). Description: small molecules binding XIAP protein – biophysical, small-molecule microarray, fluorescence 635 nm, primary screen (AID 1181).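 Also: score merges 667 nm emission and signal to noise over triplicate slides.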 The following applies: higher = more signal.
Test [11] deals with XIP peptide (Xip251-270) binding. Description: XIP fragment 251-270 binding compounds – biochemical, small-molecule microarray, fluorescence 635/667 nm, 0.1 µg/mL protein, primary screen (AID 1182). The following applies: fluorescent protein binding, 635 nm, higher = more signal, called active from +8 up or from −8 down.
The next test has as its system XIP peptide (Xip251-270). Description: compounds binding XIP fragment 251-270 – biochemical, small-molecule microarray, fluorescence 635/667 nm, 0.5 µg/mL protein, primary screen (AID 1183). The following applies: fluorescence 635 nm, higher = more signal.
The nature of test [12]: blood-stage malaria parasite viability loss – strain 3D7, DAPI fluorescence, 100 nL, primary screen (AID 1184).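 Also: parasites grown inside human red blood cells in medium with human serum.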 The following applies: P. falciparum 3D7 growth, 3 d, higher = more signal.
The target in test [13] is Homeobox protein Hox-A13 (Mus musculus) (UniProt Q62424). Description: disruptors of Hoxa13 oligonucleotide interaction – biochemical, fluorescence polarization, labeled oligonucleotide, primary screen (AID 1185). The following applies: Hoxa13:DNA binding, 15 min, higher = more signal, called active from +8 up or from −8 down. Background: In fluorescence polarisation assays a small probe gives low polarisation when free and higher when bound to something large.
Sequence of Homeobox protein Hox-A13 (Mus musculus) (Q62424 whole entry, looked up): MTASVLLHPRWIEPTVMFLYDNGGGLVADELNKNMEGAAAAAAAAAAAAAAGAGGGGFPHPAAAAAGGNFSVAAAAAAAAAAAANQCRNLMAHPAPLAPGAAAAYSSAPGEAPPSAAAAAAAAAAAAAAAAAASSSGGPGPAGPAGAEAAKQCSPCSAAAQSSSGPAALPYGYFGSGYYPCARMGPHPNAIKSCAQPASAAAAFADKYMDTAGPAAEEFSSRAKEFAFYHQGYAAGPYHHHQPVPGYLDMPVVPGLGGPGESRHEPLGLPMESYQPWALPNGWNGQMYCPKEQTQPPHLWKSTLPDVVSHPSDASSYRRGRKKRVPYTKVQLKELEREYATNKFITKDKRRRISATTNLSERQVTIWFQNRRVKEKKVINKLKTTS

The nature of test [14]: blockers of DNA damage checkpoint Chk1 activation – imaging, HeLa, hydroxyurea, phospho-Chk1 antibody, percent positive cells, primary screen (AID 1186). Particulars: hydroxyurea-induced phospho-Chk1 immunofluorescence imaging, higher = more signal.
Test [15] in a line: blockers of DNA damage checkpoint Chk1 activation – imaging, HeLa, hydroxyurea, phospho-Chk1 nuclear intensity, primary screen (AID 1187). Particulars: hydroxyurea-induced phospho-Chk1 immunofluorescence imaging, higher = more signal.

Sequence of E3 ubiquitin-protein ligase XIAP (Homo sapiens) (P98170 whole entry, looked up, the tested form may be a part): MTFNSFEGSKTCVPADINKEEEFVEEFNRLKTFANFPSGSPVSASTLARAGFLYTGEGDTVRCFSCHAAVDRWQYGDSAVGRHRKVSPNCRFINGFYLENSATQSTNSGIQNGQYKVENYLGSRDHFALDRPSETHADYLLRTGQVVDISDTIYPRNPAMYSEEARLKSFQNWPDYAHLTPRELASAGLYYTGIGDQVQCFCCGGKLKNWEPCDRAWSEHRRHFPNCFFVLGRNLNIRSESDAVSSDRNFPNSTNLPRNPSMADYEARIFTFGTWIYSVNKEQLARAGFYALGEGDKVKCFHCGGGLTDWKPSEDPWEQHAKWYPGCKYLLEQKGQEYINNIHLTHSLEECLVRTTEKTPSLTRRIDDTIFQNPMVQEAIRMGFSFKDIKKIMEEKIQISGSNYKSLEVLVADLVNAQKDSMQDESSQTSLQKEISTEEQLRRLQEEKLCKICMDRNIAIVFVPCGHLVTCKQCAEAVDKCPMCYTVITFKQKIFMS

Regarding `NC(=O)N1C(=O)C2C(C1=O)C1C=C(CCCO)C2C(c2cccs2)N1Cc1cc2c(cc1Br)OCO2` (centres undefined), the z-score in test [1] is 0.652; in test [2], -2.37 (inactive); in [3] it was 0.271 (inactive); in [5], -0.259 (inactive); in test [6], 0.0427 (inactive); in test [7], 0.18 (inactive). Besides, the z-score in test [8] is 0.0419 (inactive); in test [9] it was 0.645; in test [12], 0.376; in [13] it was -5.04 (inactive); in test [14], 0.164 (inactive); in test [15], 0.509 (inactive). Also, the composite z-score in test [4] is -1.72 (inactive); in test [10], -0.267; in test [11] it was 0.0706 (inactive); in the test with XIP peptide (Xip251-270), 0.231.

Turning to `COc1ccc(C(O)C2C=CC3C(=O)N(C)C(=O)C3N2N2CCCCC2)cc1` (centres undefined), the z-score was -0.197 in test [1]; 0.381 (inactive) in test [2]; -0.8 (inactive) in test [3]; 0.49 (inactive) in test [5]; -0.378 (inactive) in test [6]; -0.584 (inactive) in test [7]. The z-score in [8] is -0.858 (inactive); in test [9], -0.267; in [12], -0.0513; in [13], -4.16 (inactive); in test [14], -1.52 (inactive); in [15], -1.31 (inactive). In addition, the composite z-score in test [4] is 0.0624 (inactive); in test [10] it was 0.0728; in test [11], 0.568 (inactive); in the test with XIP peptide (Xip251-270), 0.37.

Take `COc1ccccc1CN1C(=O)c2ccccc2[C@@H](C(=O)NC(C)C)[C@@H]1c1ccc(CO)cc1`: the z-score in test [1] is 1.1; in test [2], -0.186 (inactive); in [3] it was 1.1 (inactive); in test [5], -0.963 (inactive); in test [6], -0.108 (inactive); in [7] it was 0.686 (inactive). Besides, the z-score in test [8] was 0.0549 (inactive); in test [9], 1.17; in test [12] it was -0.425; in test [13], -1.9 (inactive); in test [14], 0.19 (inactive); in test [15], 0.686 (inactive). The composite z-score in test [4] is -0.469 (inactive); in test [10] it was 0.0251; in [11] it was 0.0282 (inactive); in the test with XIP peptide (Xip251-270), 0.905.

With `CCCC[C@@H]1C[C@H]1[C@@H](NC(=O)c1ccccc1)c1ccc(Cl)cc1`, the z-score in test [1] is 1.18; in test [2], 0.127 (inactive); in [3] it was 0.696 (inactive); in test [5], 0.495 (inactive); in test [6], -0.359 (inactive); in test [7], -1.11 (inactive). Besides, the z-score is -0.324 (inactive) in test [8]; 1.51 in [9]; -0.385 in [12]; -3.04 (inactive) in [13]; 0.413 (inactive) in test [14]; -0.524 (inactive) in [15]. In addition, the composite z-score in test [4] was -0.402 (inactive); in [10], 0.0049; in test [11], -0.778 (inactive); with XIP peptide (Xip251-270), -2.03.

With `[N-]=[N+]=NCc1ccccc1C[C@]1(C(=O)NCC(O)CO)N=C(c2ccc(OCCCO)cc2)O[C@H]1c1ccccc1CN=[N+]=[N-]` (some centres undefined), the z-score in test [1] is -0.459; in test [2], -0.804 (inactive); in test [3], -0.449 (inactive); in [5] it was 1.09 (inactive); in test [6], 0.18 (inactive); in [7], 0.78 (inactive). Also, the z-score is -0.012 (inactive) in [8]; -0.881 in test [9]; -2.78 in [12]; -0.829 (inactive) in [13]; 0.458 (inactive) in test [14]; 0.414 (inactive) in [15]. In addition, the composite z-score in test [4] is -0.212 (inactive); in [10], -0.149; in test [11], 0.311 (inactive); in the test on XIP peptide (Xip251-270), 0.75.

As for `CCOC(=O)C[C@H]1[C@H](OC(=O)c2ccc(-c3ccccc3)cc2)[C@@H](NC(=O)C2CCCCC2)c2cc(OCCCO)ccc2N1C(=O)c1ccccc1`, the z-score is -0.755 in test [1]; 1.44 (inactive) in test [2]; -0.464 (inactive) in [3]; 0.656 (inactive) in test [5]; 0.925 (inactive) in test [6]; -0.406 (inactive) in test [7]. Moreover, the z-score in [8] was -0.566 (inactive); in test [9], -0.95; in [12] it was -0.723; in test [13], -2.07 (inactive); in [14] it was -0.0374 (inactive); in test [15], 0.0385 (inactive). The composite z-score in [4] was 0.141 (inactive); in [10], 0.0623; in [11], -0.264 (inactive); in the test with XIP peptide (Xip251-270), 0.379.

Take `COCCOC(=O)N1C(=O)[C@@]2(c3cc(C#CC4=CCCCC4)ccc31)[C@H](c1ccc(O)cc1)N1[C@H](c3ccccc3)[C@H](c3ccccc3)OC(=O)[C@H]1[C@@H]2C(=O)Nc1nc2ccccc2s1`: the z-score in test [1] is -0.477; in test [2], 0.175 (inactive); in test [3], 0.0007 (inactive); in test [5], 1.44 (inactive); in [6], 0.297 (inactive); in test [7], -0.61 (inactive). Further, the z-score is 0.0717 (inactive) in test [8]; -0.0867 in test [9]; -1.32 in test [12]; 1.05 (inactive) in [13]; 0.0256 (inactive) in test [14]; 0.125 (inactive) in test [15]. The composite z-score in test [4] is -0.399 (inactive); in test [10] it was 0.0114; in test [11], 0.863 (inactive); with XIP peptide (Xip251-270) it was 0.843.

Consider `CC=CC(O)C1C=CC2C(=O)N(C)C(=O)C2N1Nc1ccc([N+](=O)[O-])cc1[N+](=O)[O-]` (centres undefined), for which the z-score in test [1] is -1.12; in [2], 0.554 (inactive); in test [3], -0.831 (inactive); in [5] it was 0.599 (inactive); in test [6], 0.658 (inactive); in test [7] it was -0.476 (inactive). In addition, the z-score was -0.618 (inactive) in test [8]; -0.606 in test [9]; 0.619 in test [12]; -0.734 (inactive) in test [13]; -0.0994 (inactive) in test [14]; -0.104 (inactive) in test [15]. In addition, the composite z-score is 0.295 (inactive) in test [4], -0.247 in test [10], 0.32 (inactive) in test [11] and 0.266 in the test with XIP peptide (Xip251-270).

Take `O=C1O[C@@H](c2ccccc2)[C@@H](c2ccccc2)N2[C@@H](c3ccc(O)cc3)[C@]3(C(=O)Nc4ccccc43)[C@@H](C(=O)Nc3nc4ccccc4s3)[C@H]12`: the z-score in test [1] is -1.66; in test [2] it was -0.505 (inactive); in test [3], -3.11 (inactive); in [5] it was 2.43 (inactive); in test [6], 0.72 (inactive); in test [7], -0.0021 (inactive). For the same molecule, the z-score in test [8] is 0.251 (inactive); in test [9] it was -4.69; in test [12], -0.247; in test [13], 2.05 (inactive); in test [14], -0.193 (inactive); in [15] it was -0.259 (inactive). For the same molecule, the composite z-score in test [4] was 0.162 (inactive); in [10], -0.0045; in test [11], 1.03 (inactive); in the test on XIP peptide (Xip251-270), 0.638.
